Screening results from PubChem.
MCF10A rerep: induces DNA re-replication in MCF 10a normal breast cells. MCF 10A DNA re-replication, Hoechst nuclear intensity, 48 h. Potency, µM (titrated, usually from 46.1 µM), for inactives: at the highest dose activity, positive = re-replication, hits mostly activators. 350,000 tested, 2.9% active. AID 624296; note: % of control where 0% means no effect; nearly all actives have a fitted effect of over 50% in size
KB-V1 MDR tox: KB-V1 MDR subline cytotoxicity. KB-V1 MDR cells viability, CellTiter-Glo, 72 h. Potency, µM (series often up to 46.1 µM), most hits filed as cytotoxic. 400,000 tested, 3.4% active; note: % is set by controls: 0 for no effect and ±100 for the full control effect; nearly all actives have a fitted effect of over 60% in size
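Luminescent ATP read-out (CellTiter-Glo, 10 min) measures survival of drug-selected KB-V1 MDR cells after 72 h, 37 degrees C compound exposure. Medium: phenol-red-free DMEM, 10% FBS. Values from fitted concentration-response curves.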
SW480 rerep: induces DNA re-replication in SW480 colon adenocarcinoma cells; SW480 DNA re-replication, Hoechst DNA content imaging, 48 h; Potency, µM (top dose mostly 46.1 µM), without a hit: at the highest dose re-replication activation, hits mostly activators; 340,000 tested, 1.8% active; note: % of control where 0% means no effect; nearly all actives have a fitted effect of over 55% in size
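Quantitative HTS format with DMSO vehicle controls; 48 hr drug incubation at 37 C, then 40 min Hoechst staining and scanning imager measurement at 405 nm excitation.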
HT1080-NT tox: kills 2HG-producing HT-1080-NT fibrosarcoma cells | HT-1080-NT fibrosarcoma viability, CellTiter-Glo ATP luminescence, 48 h | Potency, µM (doses to about 46.1 µM), for inactives: at the highest dose activity, negative = less viability, actives largely listed as cytotoxic | 360,000 tested, 1.6% active;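 note: NT is the 2HG producing partner of a matched IDH1 knockdown line; 0% = DMSO-treated cells and -100% = media-only wells without cells; nearly all actives have a fitted effect of over 55% in size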
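750 cells/well, RPMI + 5% FBS; 2 h settle, compound pin-transfer, 48 h at 37 degrees C. CellTiter-Glo 10 min RT, luminescence. Normalized to DMSO and media-only wells.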
KB-3-1 tox: KB-3-1 parental cell cytotoxicity; KB-3-1 viability, CellTiter-Glo ATP luminescence, 72 h; Potency, µM (series often up to 46.1 µM), usual class: cytotoxic; 400,000 tested, 1.4% active; AID 1347075; note: % is set by controls: 0 for no effect and ±100 for the full control effect; nearly all actives have a fitted effect of over 60% in size
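Viability of parental KB-3-1 cells, measured by CellTiter-Glo luminescence, followed a 72 h incubation at 37 °C with pinned compounds in phenol-red-free DMEM containing 10% FBS.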
HT1080 IDH1KD tx: HT-1080 IDH1 knockdown cell toxicity (counter line) | HT-1080 IDH1 knockdown viability, ATP luminescence, 48 h | Potency, µM (highest dose often 46.1 µM), for inactives: at the top dose activity, negative = toxicity, usual class: cytotoxic | 360,000 tested, 2% active | AID 686971;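 note: 0% = DMSO wells and -100% = cell-free medium wells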
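Cytotoxicity counter-line: IDH1KD HT-1080, 48 h, CellTiter-Glo. Curves classed by r2, magnitude and activity.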
An asterisk follows results filed as active. This is a sample that favours compounds with a hit; in the whole collection about 8% have one here. Calls come from the whole dose curve; as a rule, active = well fitted curve in the direction sought with a large enough effect; inconclusive = small, poorly fitted or top-dose-only effect, or another doubt; inactive = no such curve, though single readings can be large; an effect the other way counts as inactive or inconclusive. Potency is the fitted concentration of half-maximal effect.

How did Clc1ccc(Oc2cnns2)c(Cl)c1 do in these assays?
MCF10A rerep: 5%; KB-V1 MDR tox: inactive; SW480 rerep: -1%; HT1080-NT tox: 4%; KB-3-1 tox: inactive; HT1080 IDH1KD tx: 3%

What do the screens show for `O=C(NCCC1=CCCCC1)C1CCN(C(=O)N2CCOc3ccccc32)CC1`?
KB-V1 MDR tox: inactive; KB-3-1 tox: inactive

How did Cc1cc(C)cc(-n2nnc(C(=O)NCc3ccc4c(c3)OCO4)c2N)c1 do in these assays?
MCF10A rerep: inconclusive; KB-V1 MDR tox: 8.2µM*; SW480 rerep: -5%; HT1080-NT tox: 8%; KB-3-1 tox: inactive; HT1080 IDH1KD tx: 5%

What do the screens show for `CCCc1nc2oc3c(NCCN(C)C)ncnc3c2c2c1CCCC2`?
MCF10A rerep: inconclusive; KB-V1 MDR tox: inactive; SW480 rerep: inconclusive; HT1080-NT tox: -19%; KB-3-1 tox: inconclusive; HT1080 IDH1KD tx: inconclusive

What do the screens show for `CCCCCCCCCCCCCCCC[N+](C)(C)CCN(Cc1ccc(OC)cc1)c1ncccn1`?
MCF10A rerep: inconclusive; KB-V1 MDR tox: inactive; SW480 rerep: 0%; HT1080-NT tox: 16µM*; KB-3-1 tox: inconclusive; HT1080 IDH1KD tx: 18µM*

How did CCN(CC)S(=O)(=O)c1ccc(C(=O)OC2CCCCC2CN(C)C)cc1 (centres undefined) do in these assays?
MCF10A rerep: 0.1µM*; KB-V1 MDR tox: inactive; SW480 rerep: inconclusive; HT1080-NT tox: -9%; KB-3-1 tox: inactive; HT1080 IDH1KD tx: -9%

What do the screens show for `CCC(Sc1nncn2c1cc1occc12)C(=O)Nc1ccc(C)c(Cl)c1` (centres undefined)?
KB-V1 MDR tox: inactive; KB-3-1 tox: inactive

What do the screens show for `O=C(NCc1ccccc1Cl)C(=O)NCC(c1ccc2c(c1)OCO2)N1CCOCC1` (centres undefined)?
KB-V1 MDR tox: inactive; KB-3-1 tox: inactive

How did CCOc1ccc2nc(N3C(=O)CNC3=S)sc2c1 do in these assays?
MCF10A rerep: inconclusive; KB-V1 MDR tox: inconclusive; SW480 rerep: inconclusive; HT1080-NT tox: -17%; KB-3-1 tox: inactive; HT1080 IDH1KD tx: -1%

How did COC(=O)C(Nc1ccccc1Cl)(c1cc(C)c(O)c(C)c1)C(F)(F)F (centres undefined) do in these assays?
MCF10A rerep: inconclusive; KB-V1 MDR tox: 8.2µM*; SW480 rerep: -2%; HT1080-NT tox: inconclusive; KB-3-1 tox: inconclusive; HT1080 IDH1KD tx: inconclusive

What do the screens show for `COCCCNC(=S)N1CCN(c2nc(-c3ccc(F)cc3)cs2)CC1`?
MCF10A rerep: -2%; KB-V1 MDR tox: inactive; SW480 rerep: inconclusive; HT1080-NT tox: inconclusive; KB-3-1 tox: inconclusive; HT1080 IDH1KD tx: -17%

What do the screens show for `CCC(C)(C)NC(=O)C(c1ccccc1)N(Cc1cccnc1)C(=O)c1csnn1` (centres undefined)?
MCF10A rerep: inconclusive; KB-V1 MDR tox: 13µM*; SW480 rerep: -4%; HT1080-NT tox: 6%; KB-3-1 tox: inactive; HT1080 IDH1KD tx: 13%

How did O=C(COc1ccccc1Cl)N1CCN(c2ccc([N+](=O)[O-])c(N3CCCCC3)c2)CC1 do in these assays?
MCF10A rerep: -3%; KB-V1 MDR tox: 21µM*; SW480 rerep: -7%; HT1080-NT tox: -2%; KB-3-1 tox: inactive; HT1080 IDH1KD tx: 18%

How did COc1ccc(OC)c(/C=C/c2sc3ccccc3[n+]2C)c1 do in these assays?
KB-V1 MDR tox: inactive; KB-3-1 tox: inconclusive

What do the screens show for `CCc1ccc(-c2cc(C)no2)cc1S(=O)(=O)NCc1ccccc1OC`?
MCF10A rerep: -16%; KB-V1 MDR tox: inactive; SW480 rerep: 2%; HT1080-NT tox: -12%; KB-3-1 tox: inactive; HT1080 IDH1KD tx: -4%

Results for Cc1ccc(CNC(=O)c2ccc(NS(=O)(=O)c3c(C)noc3C)cc2)cc1 ?
MCF10A rerep: 4%; KB-V1 MDR tox: inactive; SW480 rerep: -6%; HT1080-NT tox: -4%; KB-3-1 tox: inactive; HT1080 IDH1KD tx: -6%

How did COC(=O)c1cnc(Oc2ccc(NC(=O)NC(=O)c3c(F)cccc3F)cc2)cc1C(F)(F)F do in these assays?
MCF10A rerep: 6%; KB-V1 MDR tox: inactive; SW480 rerep: 1%; HT1080-NT tox: 6%; KB-3-1 tox: inactive; HT1080 IDH1KD tx: 1%

How did O=C(CCn1cnc2onc(-c3ccc(F)cc3)c2c1=O)N1CCN(c2cccc(Cl)c2)CC1 do in these assays?
KB-V1 MDR tox: inactive; KB-3-1 tox: inactive

Results for Cc1ccc(C(=O)c2cc([N+](=O)[O-])ccc2N2CCOCC2)cc1C ?
MCF10A rerep: inconclusive; KB-V1 MDR tox: 3.7µM*; HT1080-NT tox: inconclusive; KB-3-1 tox: 16µM*; HT1080 IDH1KD tx: 1.8µM*

How did COc1ccccc1NC(=O)CSc1oc(-c2ccccc2)nc1S(=O)(=O)c1ccccc1 do in these assays?
KB-V1 MDR tox: inactive; KB-3-1 tox: inactive

What do the screens show for `O=C1N/C(=N/c2ccccn2)SC1Cc1ccccc1` (centres undefined)?
MCF10A rerep: 22%; KB-V1 MDR tox: inconclusive; SW480 rerep: inconclusive; HT1080-NT tox: inconclusive; KB-3-1 tox: inactive; HT1080 IDH1KD tx: 10µM*

Results for COc1cc(/C=C2/CCc3ccccc3C2=O)cc(OC)c1OC ?
MCF10A rerep: 18µM*; KB-V1 MDR tox: 12µM*; SW480 rerep: inconclusive; HT1080-NT tox: -17%; KB-3-1 tox: inconclusive; HT1080 IDH1KD tx: -23%

How did COc1ccc(NC(C)=O)cc1NC(=O)c1cccc(S(=O)(=O)N2CCN(Cc3ccccc3)CC2)c1 do in these assays?
MCF10A rerep: 1%; KB-V1 MDR tox: 16µM*; SW480 rerep: 0%; HT1080-NT tox: -2%; KB-3-1 tox: inactive; HT1080 IDH1KD tx: 15%

Results for COc1ccc(COC(=O)C2=C(C)NC(=O)NC2c2cc(OC)ccc2OC)cc1 (centres undefined) ?
MCF10A rerep: 0.52µM*; KB-V1 MDR tox: inactive; SW480 rerep: -11%; HT1080-NT tox: -1%; KB-3-1 tox: inactive; HT1080 IDH1KD tx: -4%

Results for COc1cc(C=C2C(=O)C=CC2=O)ccc1O ?
KB-V1 MDR tox: inactive; HT1080-NT tox: 15µM*; KB-3-1 tox: 21µM*; HT1080 IDH1KD tx: 23µM*

Results for CC(C)Cn1c(SCC(=O)N2CC(=O)Nc3ccccc32)nc2ccccc21 ?
MCF10A rerep: 19%; KB-V1 MDR tox: 10µM*; SW480 rerep: inconclusive; HT1080-NT tox: 10%; KB-3-1 tox: inactive; HT1080 IDH1KD tx: 2%

Results for O=C(Nc1cccc(S(=O)(=O)N2CCCCC2)c1)Nc1ccc(Cl)cc1Cl ?
MCF10A rerep: 7.3µM*; KB-V1 MDR tox: inconclusive; SW480 rerep: inconclusive; HT1080-NT tox: 21µM*; KB-3-1 tox: inconclusive; HT1080 IDH1KD tx: 16µM*

Results for CSc1nc2sc3c(c2c(=O)n1Cc1ccccc1)CCC(C(C)(C)C)C3 (centres undefined) ?
KB-V1 MDR tox: inconclusive; KB-3-1 tox: inactive
